Sampled rows, rich in hits. Any-hit rate of the full collection: about 4.6%.
NTMT1 inhibitor: inhibitors of human N-terminal methyltransferase NTMT1; Q9BV86; NTMT1 MTase-Glo SAH luminescence, purified enzyme; Potency, µM (series often up to 114 µM), for inactives: at the highest dose activity change, negative = inhibition, hits mostly inhibitors; actives 2.5% (n = 59,000); AID 1645870;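 also: potency is read from the fitted curve at half-maximal effect; plate controls were DMSO vehicle for no effect and no enzyme for full effect; nearly all actives have a fitted effect of over 65% in size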
Target sequence (Q9BV86 whole entry, looked up): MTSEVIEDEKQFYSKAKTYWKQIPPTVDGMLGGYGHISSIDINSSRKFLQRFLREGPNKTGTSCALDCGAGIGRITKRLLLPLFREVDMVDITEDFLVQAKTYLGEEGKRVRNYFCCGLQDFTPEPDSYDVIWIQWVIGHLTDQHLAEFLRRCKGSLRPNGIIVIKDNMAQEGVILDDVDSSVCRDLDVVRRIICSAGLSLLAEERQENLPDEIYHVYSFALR
HTT-AS act: activators of huntingtin-antisense promoter activity; HEK293 HTT-AS promoter firefly luciferase reporter, 24 h; response scale: percent change from vehicle, -100% = no light; Potency, µM (titrated, usually from 57.5 µM), inactives show at the highest dose activity change, positive = activation, actives largely listed as activators; actives 0.24% (n = 48,000); also: potency is read from the fitted curve at half-maximal effect; nearly all actives have a fitted effect of over 55% in size
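Firefly luciferase readout (Dual-Glo, 10 min RT) after 24 h, 37 °C compound exposure (final up to 57.5 uM) of HEK293 reporter cells cultured 24 h beforehand; PTC124 at 50 uM final as control inhibitor; activity scaled vehicle 0%, zero RLU -100%.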
HTT promoter inh: inhibits huntingtin promoter activity; AID 1508623; Potency, µM (doses to about 57.5 µM), for the others: at the highest dose activity change, negative = inhibition, actives largely listed as inhibitors; actives 0.93% (n = 48,000); HEK293 HTT promoter firefly luciferase reporter, 24 h; also: potency is read from the fitted curve at half-maximal effect; nearly all actives have a fitted effect of over 50% in size
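HEK293 cells carrying firefly luciferase reporters were seeded at 2,500 per well in Opti-MEM and cultured for 24 h. They were then treated with compounds at up to 57.5 uM final for 24 h at 37 degrees C before Dual-Glo luminescence readout.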
GPR32 ag: activates human resolvin D1 receptor GPR32; O75388; CHO-K1 GPR32 beta-arrestin PathHunter luminescence, 90 min; zero percent set by DMSO-only wells; activation, % at 76.9 µM; actives 2.5% (n = 48,000); AID 1346428;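 active = activation of at least 60% and not above a set upper limit, about 1 call in 100 departs from these limits; inconclusive = activation of 40% to 60%, or above that upper limit; inactive = activation under 40%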; also: 0% is about no effect
Target sequence (O75388 whole entry, looked up): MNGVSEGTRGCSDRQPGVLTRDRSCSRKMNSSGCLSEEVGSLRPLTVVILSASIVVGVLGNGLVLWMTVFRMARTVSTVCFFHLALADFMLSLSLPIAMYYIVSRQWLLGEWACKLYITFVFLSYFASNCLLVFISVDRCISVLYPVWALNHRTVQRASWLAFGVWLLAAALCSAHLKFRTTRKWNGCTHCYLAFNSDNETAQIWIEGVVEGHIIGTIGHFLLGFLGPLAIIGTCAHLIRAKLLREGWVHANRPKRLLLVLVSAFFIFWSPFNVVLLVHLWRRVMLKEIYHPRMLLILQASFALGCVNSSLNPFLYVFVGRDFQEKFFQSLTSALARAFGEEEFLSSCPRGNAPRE
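GPR32 activation in stably transfected CHO-K1 cells, detected as beta-arrestin recruitment by enzyme-fragment complementation. Compound exposure: 90 min, 37 °C.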
Active calls of the source: *; ! = not active in a repeat; [ ] = dose if it differs, or a comment. Unless noted, calls follow the shape of the dose curve; as a rule, active = well fitted curve in the direction sought with a large enough effect; inconclusive = small, poorly fitted or top-dose-only effect, or another doubt; inactive = no such curve, though single readings can be large; an effect the other way counts as inactive or inconclusive.

Results for COc1ccc(CCNC(=O)c2ccc3[nH]c(C)c(C)c3c2)cc1OC ?
NTMT1 inhibitor: -29.9%; HTT-AS act: 2.3%; HTT promoter inh: inconclusive; GPR32 ag: 113.4*

What do the screens show for `CC(C)CC(=O)Nc1ccc(Cl)c(-c2nc3ccccc3[nH]2)c1`?
NTMT1 inhibitor: -4.0%; HTT-AS act: -17.7%; HTT promoter inh: -2.0%; GPR32 ag: 31.8

How did N#CC1=C2SCN(C3CCCCC3)CN2C(=O)CC1c1ccc(F)cc1 (stereo not given) do in these assays?
NTMT1 inhibitor: 25.1µM*; HTT-AS act: -9.7%; HTT promoter inh: -11.1%; GPR32 ag: inconclusive

What do the screens show for `Brc1c(Br)c(Br)c2[nH]cnc2c1Br`?
GPR32 ag: 4.7

Results for O=c1cc2nc(-c3ccccc3F)nc(SCc3ccc(Br)cc3)n2[nH]1 ?
NTMT1 inhibitor: -9.6%; HTT-AS act: -8.4%; HTT promoter inh: -10.1%; GPR32 ag: 107.9*

Results for CC(C)N(CCCNC(=O)Nc1ccc(C(C)(C)C)cc1)C[C@H]1O[C@@H](n2cc(Br)c3c(N)ncnc32)[C@H](O)[C@H]1O ?
NTMT1 inhibitor: 19.2µM*; HTT-AS act: -74.2%; HTT promoter inh: inconclusive

What do the screens show for `CC1(C)OCCn2c1nc1c(N3CCOCC3)nc(-c3cnc(N)nc3)nc12`?
NTMT1 inhibitor: 12.7%

How did Brc1c(Br)c(Br)c2n[nH]nc2c1Br do in these assays?
NTMT1 inhibitor: 11.2µM*; GPR32 ag: 27.8

What do the screens show for `CC(=O)c1ccc(N2CCN(S(=O)(=O)c3ccc(N4CCCC4=O)cc3)CC2)cc1`?
NTMT1 inhibitor: 6.8%

Results for CCc1cccc(C)c1NC(=O)CCS(=O)(=O)c1ccc2c(c1)oc(=O)n2C ?
NTMT1 inhibitor: 39.8µM*; HTT-AS act: -4.4%[11.5 µM]; HTT promoter inh: -2.9%; GPR32 ag: 3.0

How did Cc1cccc(NS(=O)(=O)c2ccc3c(c2)CCN3C(=O)C2CCC2)c1 do in these assays?
NTMT1 inhibitor: 13.2%; HTT-AS act: -51.8%; HTT promoter inh: 20µM*; GPR32 ag: -0.1

How did COC(=O)c1ccc([C@H]2c3[nH]c4ccccc4c3C[C@H](C(=O)OC)N2C(=O)CCl)cc1 do in these assays?
NTMT1 inhibitor: 17.8%

What do the screens show for `O=C(NCc1ccccc1)c1ccc(NC(=O)N2CCSc3ncccc32)cc1`?
NTMT1 inhibitor: 89.1µM*; HTT-AS act: -32.6%; HTT promoter inh: -36.9%; GPR32 ag: -8.9

How did COc1ccc(S(=O)(=O)N(CCO)c2ccccc2CN(C)C/C=C/c2ccc(Cl)cc2)cc1 do in these assays?
NTMT1 inhibitor: 12.1%

Results for CCOc1ccc(CCNC(=O)c2ccc3[nH]c(C)c(C)c3c2)cc1 ?
NTMT1 inhibitor: -20.7%; HTT-AS act: -19.1%; HTT promoter inh: -20.8%; GPR32 ag: 72.4*

How did Oc1c(C(c2ccc(Cl)cc2Cl)N2CCOCC2)sc2nc(-c3ccco3)nn12 (stereo not given) do in these assays?
NTMT1 inhibitor: 17.6%; HTT-AS act: -19.8%; HTT promoter inh: -10.4%; GPR32 ag: 89.9*

Results for Cc1ccccc1NC(=O)c1cc2sccc2n1Cc1ccc(F)cc1 ?
NTMT1 inhibitor: 3.3%; HTT-AS act: -22.1%; HTT promoter inh: -18.7%; GPR32 ag: -7.9

How did Cc1ccsc1/C=C/C1=NCCCN1C do in these assays?
NTMT1 inhibitor: 12.6µM*; HTT-AS act: 2.1%; HTT promoter inh: 8.0%; GPR32 ag: 2.6

How did N#CC1=C2SCN(C3CCCCC3)CN2C(=O)CC1c1ccc(Cl)cc1 (stereo not given) do in these assays?
NTMT1 inhibitor: 25.1µM*; HTT-AS act: -14.4%; HTT promoter inh: -18.6%; GPR32 ag: 34.7

What do the screens show for `COc1c(/C=C/C(C)(C)O)ccc2c1C(=O)OCc1cc(C)cc(O)c1O2`?
NTMT1 inhibitor: -2.3%[29.8 µM]

How did CN(CCOc1ccc(C[C@H](Nc2ccccc2C(=O)c2ccccc2)C(=O)O)cc1)c1ccccn1 do in these assays?
NTMT1 inhibitor: 79.4µM*!

Results for COc1ccc2c(CNCCc3ccc(SC)cc3)c(C(=O)O)n(Cc3ccc(F)cc3)c2c1 ?
NTMT1 inhibitor: 14.8%; HTT-AS act: -33.0%; HTT promoter inh: inconclusive; GPR32 ag: 114.9*

Results for COc1ccc(NS(=O)(=O)c2ccc3c(c2)CCN3C(=O)C2CC2)cc1OC ?
NTMT1 inhibitor: -1.3%; HTT-AS act: -90.7%; HTT promoter inh: 3.98µM*; GPR32 ag: 20.9

How did CC(C)(C)C(=O)Nc1ccc(Cl)c(-c2nc3ccccc3[nH]2)c1 do in these assays?
NTMT1 inhibitor: 0.0%; HTT-AS act: -10.5%; HTT promoter inh: -9.8%; GPR32 ag: 87.8*

Results for O=C1Nc2ccccc2/C1=C\c1ccc([N+](=O)[O-])cc1 ?
NTMT1 inhibitor: -16.6%

Results for c1cncc(-c2ccc(CNc3nc(N4CCOCC4)nc4ccccc34)cc2)c1 ?
NTMT1 inhibitor: -11.9%[57.5 µM]

What do the screens show for `Fc1ccc(-c2noc(CCCCSc3nnc(-c4cccc5ccccc45)o3)n2)cc1`?
NTMT1 inhibitor: 1.0%

Results for C=C(C)[C@H]1C[C@@H](O)C(=C)CC[C@@H](O)C(=C)[C@@H](O)C1 ?
NTMT1 inhibitor: 16.1%[57.5 µM]

How did CCCCOCc1cc(CN2CCN(c3cccc(Cl)c3)CC2)c(O)c2ncccc12 do in these assays?
NTMT1 inhibitor: 14.3%; HTT-AS act: -38.6%; HTT promoter inh: inconclusive; GPR32 ag: 10.6

How did COc1ccc(N2CCN(S(=O)(=O)c3ccc(F)c(C(=O)Nc4ccccc4Cl)c3)CC2)cc1 do in these assays?
NTMT1 inhibitor: 12.6%; HTT-AS act: -38.4%; HTT promoter inh: inconclusive; GPR32 ag: 90.7*

What do the screens show for `NC(=O)c1cccc(-c2cnc3c(O)ccc(C(=O)O)c3c2)c1`?
NTMT1 inhibitor: 12.2%

What do the screens show for `COc1ccc(CNC(=O)CCc2c(C)c3cc4c(C)c(C)oc4cc3oc2=O)cc1`?
NTMT1 inhibitor: inconclusive; HTT-AS act: -12.7%; HTT promoter inh: -2.8%; GPR32 ag: -12.4

Results for CC[C@H]1OC(=O)[C@H](C)C(=O)[C@H](C)[C@@H](O[C@H]2O[C@H](C)C[C@H](N(C)C)[C@H]2O)[C@](C)(OC)C[C@@H](C)C(=O)[C@H](C)[C@H]2N(CCCCn3cnc(-c4cccnc4)c3)C(=O)O[C@]12C ?
NTMT1 inhibitor: -3.7%

How did Cc1ccc2nc3sc(C(=O)NC4CCCCC4)cc3cc2c1 do in these assays?
NTMT1 inhibitor: -3.8%[57.5 µM]

Results for COc1ccc(NC(=O)CCNS(=O)(=O)c2ccc3c(c2)CCN3C(=O)C2CC2)cc1Cl ?
NTMT1 inhibitor: 5.9%; HTT-AS act: -39.5%; HTT promoter inh: inconclusive; GPR32 ag: 4.1

Results for c1cncc(-c2ccc3ncnc(NCc4ccc5c(c4)OCO5)c3c2)c1 ?
NTMT1 inhibitor: -9.1%

What do the screens show for `COc1cc(N2CCN(C)CC2)ccc1Nc1ncc2c(n1)N(C)c1ccccc1C(=O)N2C`?
NTMT1 inhibitor: -22.7%

What do the screens show for `O=C(COc1ccc(F)cc1)OCc1cc(=O)n2nc(C3CC3)sc2n1`?
NTMT1 inhibitor: 4.8%; HTT-AS act: -8.4%; HTT promoter inh: -13.5%; GPR32 ag: 96.8*

Screens: PubChem, National Center for Advancing Translational Sciences (NCATS)
